Measurements taken from PubChem BioAssay (NCATS).
Inconclusive results are not listed. A call without a number means that no potency is given here. Calls of active or inactive are those of the source. Calls come from the whole dose curve; as a rule, active = well fitted curve in the direction sought with a large enough effect; inconclusive = small, poorly fitted or top-dose-only effect, or another doubt; inactive = no such curve, though single readings can be large; an effect the other way counts as inactive or inconclusive.

The compounds below were run against Aldehyde dehydrogenase, mitochondrial (Homo sapiens) (UniProt P05091) (assay: qHTS for Inhibitors of the Aldehyde Dehydrogenase Family (ALDH2) Primary screen (AID 2061308; note: nearly all actives have a fitted effect of over 55% in size)). Conditions: ALDH2 enzyme inhibition qHTS, 1536-well; series mostly up to 56 µM.

**Q.** For `C/C=C(\C)C(=O)O[C@@H]1[C@@H](C)[C@]2(O)C3C=C(C)C(=O)[C@@]3(O)CC(CO)=C[C@H]2C2C(C)(C)[C@@]21OC(=O)C(C)CC` (some centres undefined), which Potency is on record?
**A.** inactive

**Q.** Which Potency does the source give for `COC(=O)C12C(=O)C(C)(O)C(=O)C1(C)C(C)=CC1C3(C=O)CCC(OC(C)=O)C(C)(C)C3CCC12C` (centres undefined) here?
**A.** inactive

**Q.** `COc1cccc(CNc2ccc(S(=O)(=O)Nc3nccs3)cc2)c1OC` was tested. Which Potency did it give?
**A.** inactive

**Q.** `CCOc1ccc(CCNC(=O)c2cc3ncccc3n2Cc2cccc(C)c2)cc1OCC` was tested. Which Potency did it give?
**A.** inactive

**Q.** With `CC1=CC2/C=C(\C)CCC(O)C(O)C(O)CC(=O)C23C(=O)NC(CC(C)C)C3C1C` (centres undefined) as the compound, how does the Potency read?
**A.** inactive

**Q.** Which activity change, negative = inhibition does the source give for `Nc1ncnc2c1ncn2[C@@H]1O[C@@H]2COP(O)(=S)O[C@H]2[C@H]1O` (some centres undefined) here?
**A.** 4.01% [at 11.2 µM] (inactive)

**Q.** `C[C@@H]1[C@H](O)[C@@H](C)/C=C/C=C/CC/C=C/C=C/C=C/C=C/[C@H](O[C@H]2O[C@@H](C)[C@H](O)[C@@H](N)[C@H]2O)C[C@@H]2O[C@](O)(C[C@@H](O)[C@H](O)CC[C@@H](O)C[C@@H](O)C[C@@H](O)CC(=O)O[C@H]1C)C[C@H](O)[C@H]2C(=O)O` was tested. Which Potency did it give?
**A.** inactive

**Q.** Which Potency does the source give for `CCCc1ccc(NC(=O)c2ccc3c(c2)NC(=O)CS3)cc1` here?
**A.** inactive

**Q.** Which Potency does the source give for `CCOC(=O)C1CCN(C(=O)C2(NC(=O)Nc3ccccc3Cl)CCCC2)CC1` here?
**A.** inactive

**Q.** `O=C(Nc1ncc(Cc2ccc(C(F)(F)F)cc2)s1)c1cnc(-c2ccccc2)o1` was tested. Which Potency did it give?
**A.** inactive

**Q.** `CO[C@H]1[C@H](O)[C@H](O[C@H]2CC[C@]3(C)C4CC[C@]5(C)[C@H](C6=CC(=O)OC6)CC[C@]5(O)C4CC[C@@H]3C2)O[C@@H](C)[C@@H]1O` (some centres undefined) was tested. Which Potency did it give?
**A.** inactive

**Q.** With `CC(C)CCn1c(CN2CCN(C(=O)C3CC3)CC2)nc2c1c(=O)n(C)c(=O)n2C` as the compound, how does the Potency read?
**A.** inactive

**Q.** Which Potency does the source give for `C[C@@H]1CCC/C=C/[C@H]2C[C@@H](O)C[C@@H]2[C@@H](O)/C=C/C(=O)O1` here?
**A.** inactive

**Q.** For `CCCCCOc1cc2c(cc1-c1cc(/C=C/C(=O)O)ccc1O)C(C)(C)CCC2(C)C`, which Potency is on record?
**A.** inactive

**Q.** How did the Potency turn out when `CC(=O)O[C@H]1C(=O)[C@]2(C)C(O)C[C@H]3OC[C@@]3(OC(C)=O)[C@H]2[C@H](OC(=O)c2ccccc2)[C@]2(O)C[C@H](O)C(C)=C1C2(C)C` (some centres undefined) was run?
**A.** inactive

**Q.** For `O=S(=O)(Nc1nccs1)c1ccc(NCc2cccc(F)c2O)cc1`, which Potency is on record?
**A.** inactive

The compounds below were run against Retinaldehyde dehydrogenase 3 (Homo sapiens) (UniProt P47895) (assay: qHTS for Inhibitors of the Aldehyde Dehydrogenase Family (ALDH1A3) Primary screen (AID 2061315)). Conditions: ALDH inhibition qHTS; series mostly up to 56 µM.

**Q.** How did the Potency turn out when `O=S(=O)(Nc1cccc2ccncc12)c1ccc(NCc2cccc(Cl)c2O)cc1` was run?
**A.** inactive

**Q.** Which Potency does the source give for `COC1C(O)C(C)OC(OC2C(CO)O[C@@H](O[C@@H]3CC4CCC5C(CC[C@]6(C)[C@@H](C7=CC(=O)OC7)CC[C@]56O)[C@@]4(C)[C@H](OC(C)=O)C3)C(O)C2O)C1O` (some centres undefined) here?
**A.** inactive

**Q.** How did the Potency turn out when `C=C(CO)[C@@]12O[C@@H]1[C@@]1(C)C(=CC2=O)CC[C@@H](O)[C@@H]1C` was run?
**A.** inactive

**Q.** Which activity change, negative = inhibition does the source give for `CC[C@H](C)[C@H](NC(=O)[C@H]1CCCCN1C)C(=O)N(COC(=O)CC(C)C)[C@H](C[C@@H](OC(C)=O)c1nc(C(=O)N[C@@H](Cc2ccc(O)cc2)C[C@H](C)C(=O)O)cs1)C(C)C` here?
**A.** 6.02% [at 1.12 µM] (inactive)

**Q.** With `CO[C@@H]1[C@H](O)[C@@H](O[C@@H]2C[C@H]3CC[C@@H]4C(CC[C@]5(C)[C@@H](C6=CC(=O)OC6)CC[C@]45O)[C@@]3(C)[C@H](O)C2)O[C@H](C)[C@@H]1O[C@@H]1O[C@H](CO)[C@@H](O)[C@H](O)[C@H]1O` (some centres undefined) as the compound, how does the Potency read?
**A.** inactive

**Q.** With `Cc1cccc(NC(=O)N[C@H]2CN(C)c3ccccc3C(c3ccccc3)=N2)c1` as the compound, how does the Potency read?
**A.** inactive

**Q.** With `C#C[C@]1(O)CC[C@H]2[C@@H]3CC[C@H]4Cc5nc6nc7ccccc7n6cc5C[C@]4(C)[C@H]3CC[C@@]21C` as the compound, how does the Potency read?
**A.** inactive

**Q.** `CCOc1ccc(CCNC(=O)c2ccc(C(=O)c3ccccc3)cc2)cc1OCC` was tested. Which Potency did it give?
**A.** inactive

**Q.** With `Fc1cc(F)c2c(c1)C1C=CCC1C(c1cccnc1)N2` (centres undefined) as the compound, how does the Potency read?
**A.** inactive

**Q.** For `CO[C@H]1[C@@H](O)[C@@H](C)O[C@@H](O[C@@H]2C=C3C(OC(C)=O)CC4(O)C(CC[C@]5(C)[C@@H](C6=CC(=O)OC6)CC[C@]45O)[C@@]3(C)CC2)[C@@H]1O` (some centres undefined), which Potency is on record?
**A.** inactive

**Q.** With `COc1cccc(CNc2ccc(S(=O)(=O)Nc3cccc(-c4ccccc4)c3)cc2)c1O` as the compound, how does the Potency read?
**A.** inactive

**Q.** For `C[C@]12CC[C@@H](O)C[C@@H]1CC[C@@H]1[C@@H]2CC[C@]2(C)C(=O)[C@@H](Br)C[C@@H]12`, which Potency is on record?
**A.** inactive

**Q.** Which Potency does the source give for `Oc1cccc2cc(N3CCNCC3)cnc12` here?
**A.** inactive

**Q.** Which Potency does the source give for `Cn1c(-c2ccccc2)c(P(=S)(c2ccccc2)c2ccccc2)c2ccccc21` here?
**A.** inactive

**Q.** How did the Potency turn out when `CCN1CCN(C(c2ccc(Cl)cc2)c2ccc(Cl)cc2)CC1` was run?
**A.** inactive

**Q.** `CC(=O)OC[C@]12C[C@H](OC(=O)CC(C)C)C(C)=C[C@H]1O[C@@H]1[C@H](O)[C@@H](O)[C@@]2(C)[C@]12CO2` was tested. Which Potency did it give?
**A.** inactive

**Q.** With `Oc1ccc2c3c1O[C@H]1c4[nH]c5c(N=C=S)cccc5c4C[C@@]4(O)[C@@H](C2)N(CC2CC2)CC[C@]314` as the compound, how does the Potency read?
**A.** inactive

**Q.** How did the Potency turn out when `CCCCC1C(=O)NC(=O)N(C2CCCCC2)C1=O` (centres undefined) was run?
**A.** inactive

**Q.** For `Cc1cccc2nc(NC3=NC(c4[nH]ncc4Cl)C4=C(CCCC4=O)N3)oc12` (centres undefined), which Potency is on record?
**A.** inactive

**Q.** How did the Potency turn out when `CO[C@@H]1C[C@H](O[C@H]2CC[C@@]3(C)C(CCC4C3CC[C@]3(C)[C@@H](C5=CC(=O)OC5)[C@@H](OC(C)=O)CC43O)C2)O[C@H](C)[C@@H]1O[C@H]1O[C@H](CO[C@@H]2O[C@H](CO)[C@@H](O)[C@H](O)[C@H]2O)[C@@H](O)[C@H](O)[C@H]1O` (some centres undefined) was run?
**A.** inactive

**Q.** For `COC1CC(OC2CCC3(C=O)C(CCC4C3CCC3(C)C(C5=CC(=O)OC5)CCC43O)C2)OC(C)C1OC1OC(CO)C(O)C(O)C1O` (centres undefined), which Potency is on record?
**A.** inactive

**Q.** `COc1ccsc1CNCC[C@@]1(c2ccccn2)CCOC2(CCCC2)C1` was tested. Which Potency did it give?
**A.** inactive

**Q.** How did the Potency turn out when `C/C=C(\C)C(=O)O[C@@H]1[C@@H](C)[C@]2(O)C3C=C(C)C(=O)[C@@]3(O)CC(CO)=C[C@H]2C2C(C)(C)[C@@]21OC(=O)C(C)CC` (some centres undefined) was run?
**A.** inactive

**Q.** How did the Potency turn out when `COC(=O)C12C(=O)C(C)(O)C(=O)C1(C)C(C)=CC1C3(C=O)CCC(OC(C)=O)C(C)(C)C3CCC12C` (centres undefined) was run?
**A.** inactive

**Q.** How did the Potency turn out when `COc1cccc(CNc2ccc(S(=O)(=O)Nc3nccs3)cc2)c1OC` was run?
**A.** inactive

**Q.** How did the Potency turn out when `CCOc1ccc(CCNC(=O)c2cc3ncccc3n2Cc2cccc(C)c2)cc1OCC` was run?
**A.** inactive

**Q.** For `CC1=CC2/C=C(\C)CCC(O)C(O)C(O)CC(=O)C23C(=O)NC(CC(C)C)C3C1C` (centres undefined), which Potency is on record?
**A.** inactive

**Q.** Which activity change, negative = inhibition does the source give for `Nc1ncnc2c1ncn2[C@@H]1O[C@@H]2COP(O)(=S)O[C@H]2[C@H]1O` (some centres undefined) here?
**A.** 2.78% [at 11.2 µM] (inactive)

**Q.** How did the Potency turn out when `C[C@@H]1[C@H](O)[C@@H](C)/C=C/C=C/CC/C=C/C=C/C=C/C=C/[C@H](O[C@H]2O[C@@H](C)[C@H](O)[C@@H](N)[C@H]2O)C[C@@H]2O[C@](O)(C[C@@H](O)[C@H](O)CC[C@@H](O)C[C@@H](O)C[C@@H](O)CC(=O)O[C@H]1C)C[C@H](O)[C@H]2C(=O)O` was run?
**A.** inactive

**Q.** Which Potency does the source give for `CCCc1ccc(NC(=O)c2ccc3c(c2)NC(=O)CS3)cc1` here?
**A.** inactive

**Q.** How did the Potency turn out when `CCOC(=O)C1CCN(C(=O)C2(NC(=O)Nc3ccccc3Cl)CCCC2)CC1` was run?
**A.** inactive

**Q.** `O=C(Nc1ncc(Cc2ccc(C(F)(F)F)cc2)s1)c1cnc(-c2ccccc2)o1` was tested. Which Potency did it give?
**A.** inactive

**Q.** How did the Potency turn out when `CO[C@H]1[C@H](O)[C@H](O[C@H]2CC[C@]3(C)C4CC[C@]5(C)[C@H](C6=CC(=O)OC6)CC[C@]5(O)C4CC[C@@H]3C2)O[C@@H](C)[C@@H]1O` (some centres undefined) was run?
**A.** inactive

**Q.** `CC(C)CCn1c(CN2CCN(C(=O)C3CC3)CC2)nc2c1c(=O)n(C)c(=O)n2C` was tested. Which Potency did it give?
**A.** inactive

**Q.** How did the Potency turn out when `C[C@@H]1CCC/C=C/[C@H]2C[C@@H](O)C[C@@H]2[C@@H](O)/C=C/C(=O)O1` was run?
**A.** inactive

**Q.** How did the Potency turn out when `CCCCCOc1cc2c(cc1-c1cc(/C=C/C(=O)O)ccc1O)C(C)(C)CCC2(C)C` was run?
**A.** inactive

**Q.** How did the Potency turn out when `CC(=O)O[C@H]1C(=O)[C@]2(C)C(O)C[C@H]3OC[C@@]3(OC(C)=O)[C@H]2[C@H](OC(=O)c2ccccc2)[C@]2(O)C[C@H](O)C(C)=C1C2(C)C` (some centres undefined) was run?
**A.** inactive

**Q.** `O=S(=O)(Nc1nccs1)c1ccc(NCc2cccc(F)c2O)cc1` was tested. Which Potency did it give?
**A.** inactive
